Data as given in the supplement of paper PMC11732987, “Enantioselective OTUD7B fragment discovery through chemoproteomics screening and high-throughput optimisation” (Communications Chemistry, 2025).

What was measured:
Assay in all cases: log2 ratio of Biotin-Ahx-Ub-VS probe labelling (fragment/DMSO); higher = less target engagement (more negative = stronger competition), active = hit call of the paper (q ≤ 0.05, log2 ratio ≤ -1)
Conditions in all cases: compound concentration: 200 uM; treatment time: 3 h
[1] = molecular target: USP34 (UniProt Q70CQ2)
USP34, sequence (Q70CQ2 whole entry, the tested form may be a part): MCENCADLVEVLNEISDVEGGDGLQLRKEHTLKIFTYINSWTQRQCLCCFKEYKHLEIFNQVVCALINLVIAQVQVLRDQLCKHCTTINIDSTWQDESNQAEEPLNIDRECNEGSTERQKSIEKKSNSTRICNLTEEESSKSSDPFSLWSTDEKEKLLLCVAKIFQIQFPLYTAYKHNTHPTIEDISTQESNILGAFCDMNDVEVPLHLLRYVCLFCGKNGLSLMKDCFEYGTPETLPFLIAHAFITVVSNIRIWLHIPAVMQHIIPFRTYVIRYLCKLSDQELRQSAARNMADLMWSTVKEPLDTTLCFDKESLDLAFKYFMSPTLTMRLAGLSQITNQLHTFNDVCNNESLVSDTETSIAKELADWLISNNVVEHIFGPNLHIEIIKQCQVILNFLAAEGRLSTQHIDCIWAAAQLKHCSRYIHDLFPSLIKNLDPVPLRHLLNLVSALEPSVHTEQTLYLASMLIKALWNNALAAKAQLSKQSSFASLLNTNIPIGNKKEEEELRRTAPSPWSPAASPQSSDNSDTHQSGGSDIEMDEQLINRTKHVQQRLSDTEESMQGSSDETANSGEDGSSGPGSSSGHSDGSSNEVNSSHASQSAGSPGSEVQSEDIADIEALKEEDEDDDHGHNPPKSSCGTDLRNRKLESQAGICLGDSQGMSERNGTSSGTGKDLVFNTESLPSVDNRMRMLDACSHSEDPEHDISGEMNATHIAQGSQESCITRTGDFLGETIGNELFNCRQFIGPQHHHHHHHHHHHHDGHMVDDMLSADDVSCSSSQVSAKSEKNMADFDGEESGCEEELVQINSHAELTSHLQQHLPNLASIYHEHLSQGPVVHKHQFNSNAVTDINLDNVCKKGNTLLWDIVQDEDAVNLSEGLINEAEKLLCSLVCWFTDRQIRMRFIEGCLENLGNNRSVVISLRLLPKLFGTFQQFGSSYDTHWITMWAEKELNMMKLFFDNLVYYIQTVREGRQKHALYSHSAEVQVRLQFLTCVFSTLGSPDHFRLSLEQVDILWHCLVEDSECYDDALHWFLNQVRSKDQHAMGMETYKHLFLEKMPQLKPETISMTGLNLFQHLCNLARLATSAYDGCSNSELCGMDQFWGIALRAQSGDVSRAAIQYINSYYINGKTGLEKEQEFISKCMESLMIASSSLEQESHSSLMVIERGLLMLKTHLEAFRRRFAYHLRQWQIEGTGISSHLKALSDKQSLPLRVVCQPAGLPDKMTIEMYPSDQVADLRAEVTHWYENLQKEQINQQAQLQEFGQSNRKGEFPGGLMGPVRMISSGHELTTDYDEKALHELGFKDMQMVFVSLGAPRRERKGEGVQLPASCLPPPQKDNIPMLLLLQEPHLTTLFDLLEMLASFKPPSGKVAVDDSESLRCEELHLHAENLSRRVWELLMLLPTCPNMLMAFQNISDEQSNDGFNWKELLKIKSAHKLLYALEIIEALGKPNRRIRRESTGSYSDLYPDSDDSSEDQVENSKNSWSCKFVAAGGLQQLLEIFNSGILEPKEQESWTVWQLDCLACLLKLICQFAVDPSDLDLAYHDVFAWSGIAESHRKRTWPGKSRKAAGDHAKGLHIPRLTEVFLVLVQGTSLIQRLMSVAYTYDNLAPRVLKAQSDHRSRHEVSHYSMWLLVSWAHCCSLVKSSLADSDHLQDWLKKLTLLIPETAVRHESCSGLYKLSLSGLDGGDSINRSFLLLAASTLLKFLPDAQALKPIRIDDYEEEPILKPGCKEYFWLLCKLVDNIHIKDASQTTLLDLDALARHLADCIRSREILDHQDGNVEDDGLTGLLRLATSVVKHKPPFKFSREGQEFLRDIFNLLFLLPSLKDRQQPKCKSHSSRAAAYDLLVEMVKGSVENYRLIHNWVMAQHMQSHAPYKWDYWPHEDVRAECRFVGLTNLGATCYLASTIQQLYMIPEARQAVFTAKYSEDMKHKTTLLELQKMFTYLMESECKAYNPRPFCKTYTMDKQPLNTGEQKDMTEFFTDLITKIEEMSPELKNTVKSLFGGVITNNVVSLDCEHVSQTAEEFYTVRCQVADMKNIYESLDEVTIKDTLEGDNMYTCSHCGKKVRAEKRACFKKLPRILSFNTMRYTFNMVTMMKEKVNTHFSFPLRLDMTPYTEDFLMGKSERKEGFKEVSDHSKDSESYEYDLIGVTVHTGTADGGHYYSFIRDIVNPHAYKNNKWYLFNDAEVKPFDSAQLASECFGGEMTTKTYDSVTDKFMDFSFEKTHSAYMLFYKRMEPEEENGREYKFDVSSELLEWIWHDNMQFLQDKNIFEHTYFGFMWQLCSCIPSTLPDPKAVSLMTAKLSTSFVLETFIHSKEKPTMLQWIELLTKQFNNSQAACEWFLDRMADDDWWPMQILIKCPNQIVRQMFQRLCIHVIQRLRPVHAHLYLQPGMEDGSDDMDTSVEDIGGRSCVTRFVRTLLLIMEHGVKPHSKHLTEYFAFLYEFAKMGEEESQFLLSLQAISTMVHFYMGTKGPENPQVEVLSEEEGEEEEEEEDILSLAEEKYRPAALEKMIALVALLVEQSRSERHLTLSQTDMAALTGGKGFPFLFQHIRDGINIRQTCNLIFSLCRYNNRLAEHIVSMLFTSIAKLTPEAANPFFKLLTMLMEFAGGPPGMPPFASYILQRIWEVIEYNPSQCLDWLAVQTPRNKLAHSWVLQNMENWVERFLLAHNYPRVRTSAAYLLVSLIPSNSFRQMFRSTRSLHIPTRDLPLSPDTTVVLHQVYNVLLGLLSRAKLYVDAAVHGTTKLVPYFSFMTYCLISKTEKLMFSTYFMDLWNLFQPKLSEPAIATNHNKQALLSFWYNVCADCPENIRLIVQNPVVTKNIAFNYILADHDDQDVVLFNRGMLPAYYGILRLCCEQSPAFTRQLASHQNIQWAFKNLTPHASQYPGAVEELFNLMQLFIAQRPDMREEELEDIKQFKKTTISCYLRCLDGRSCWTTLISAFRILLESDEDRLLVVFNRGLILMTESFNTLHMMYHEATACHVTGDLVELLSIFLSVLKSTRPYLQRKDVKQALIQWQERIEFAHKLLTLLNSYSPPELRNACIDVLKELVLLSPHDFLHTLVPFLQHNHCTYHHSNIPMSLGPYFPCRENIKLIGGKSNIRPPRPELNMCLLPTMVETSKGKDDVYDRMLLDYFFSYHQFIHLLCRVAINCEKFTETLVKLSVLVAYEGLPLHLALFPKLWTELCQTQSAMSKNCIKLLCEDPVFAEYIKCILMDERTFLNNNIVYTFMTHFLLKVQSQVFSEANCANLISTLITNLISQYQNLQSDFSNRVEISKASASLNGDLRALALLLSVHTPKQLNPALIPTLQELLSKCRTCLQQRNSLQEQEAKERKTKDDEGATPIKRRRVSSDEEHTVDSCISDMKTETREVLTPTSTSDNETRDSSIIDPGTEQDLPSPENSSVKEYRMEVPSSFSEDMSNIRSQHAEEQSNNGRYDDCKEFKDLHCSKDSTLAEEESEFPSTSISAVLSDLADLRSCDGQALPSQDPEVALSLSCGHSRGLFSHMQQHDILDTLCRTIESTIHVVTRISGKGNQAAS
Outline: (§1)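 HEK293T lysate, 495 µg per sample in Tris/CHAPS/IGEPAL buffer with protease inhibitors, was treated in triplicate with fragment at 200 µM or vehicle for 3 h and then with Biotin-Ahx-Ub-VS at 0.5 µM final for 1 h. Labelled DUBs were NeutrAvidin-enriched, digested with LysC and trypsin, and run by diaPASEF LC-MS/MS. Spectronaut label-free quantities were global-median-normalised, and values are average log2 fragment/vehicle ratios by unpaired t-test on proteins with ≥2 unique peptides.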

[2] = molecular target: T1, USP36 (UniProt Q9P275)
T1 sequence (whole entry): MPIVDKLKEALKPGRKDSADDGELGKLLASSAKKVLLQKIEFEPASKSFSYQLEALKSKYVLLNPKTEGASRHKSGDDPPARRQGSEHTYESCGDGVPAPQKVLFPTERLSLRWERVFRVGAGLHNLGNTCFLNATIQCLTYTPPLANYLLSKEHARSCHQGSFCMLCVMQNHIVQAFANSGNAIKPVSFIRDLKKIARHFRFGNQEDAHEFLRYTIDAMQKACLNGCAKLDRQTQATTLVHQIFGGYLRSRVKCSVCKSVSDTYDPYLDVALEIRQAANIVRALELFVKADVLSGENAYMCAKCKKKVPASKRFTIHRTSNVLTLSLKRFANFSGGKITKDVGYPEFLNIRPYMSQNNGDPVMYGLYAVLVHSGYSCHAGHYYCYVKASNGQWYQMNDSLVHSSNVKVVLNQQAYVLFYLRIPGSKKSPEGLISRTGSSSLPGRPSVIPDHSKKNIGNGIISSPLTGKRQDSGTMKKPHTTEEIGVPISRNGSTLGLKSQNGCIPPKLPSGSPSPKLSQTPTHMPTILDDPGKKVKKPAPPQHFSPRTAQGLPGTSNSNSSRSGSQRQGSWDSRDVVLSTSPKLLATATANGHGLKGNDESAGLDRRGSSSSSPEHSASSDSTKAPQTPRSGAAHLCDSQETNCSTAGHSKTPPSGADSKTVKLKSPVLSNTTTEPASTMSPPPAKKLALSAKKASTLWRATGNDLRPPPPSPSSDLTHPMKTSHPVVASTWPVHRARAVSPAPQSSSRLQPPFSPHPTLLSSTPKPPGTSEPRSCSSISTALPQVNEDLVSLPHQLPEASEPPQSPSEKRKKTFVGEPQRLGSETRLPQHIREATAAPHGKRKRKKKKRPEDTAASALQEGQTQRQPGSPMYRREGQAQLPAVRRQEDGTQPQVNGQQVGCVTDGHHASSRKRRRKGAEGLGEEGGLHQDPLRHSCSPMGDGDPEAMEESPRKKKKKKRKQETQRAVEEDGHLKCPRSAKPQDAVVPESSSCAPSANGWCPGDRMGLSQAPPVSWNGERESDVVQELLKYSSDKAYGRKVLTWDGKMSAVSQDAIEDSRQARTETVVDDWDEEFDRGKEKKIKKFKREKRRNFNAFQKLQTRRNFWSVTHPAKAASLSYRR
Outline: as §1

[3] = molecular target: T2, USP38 (UniProt Q8NB14)
T2 sequence (whole entry): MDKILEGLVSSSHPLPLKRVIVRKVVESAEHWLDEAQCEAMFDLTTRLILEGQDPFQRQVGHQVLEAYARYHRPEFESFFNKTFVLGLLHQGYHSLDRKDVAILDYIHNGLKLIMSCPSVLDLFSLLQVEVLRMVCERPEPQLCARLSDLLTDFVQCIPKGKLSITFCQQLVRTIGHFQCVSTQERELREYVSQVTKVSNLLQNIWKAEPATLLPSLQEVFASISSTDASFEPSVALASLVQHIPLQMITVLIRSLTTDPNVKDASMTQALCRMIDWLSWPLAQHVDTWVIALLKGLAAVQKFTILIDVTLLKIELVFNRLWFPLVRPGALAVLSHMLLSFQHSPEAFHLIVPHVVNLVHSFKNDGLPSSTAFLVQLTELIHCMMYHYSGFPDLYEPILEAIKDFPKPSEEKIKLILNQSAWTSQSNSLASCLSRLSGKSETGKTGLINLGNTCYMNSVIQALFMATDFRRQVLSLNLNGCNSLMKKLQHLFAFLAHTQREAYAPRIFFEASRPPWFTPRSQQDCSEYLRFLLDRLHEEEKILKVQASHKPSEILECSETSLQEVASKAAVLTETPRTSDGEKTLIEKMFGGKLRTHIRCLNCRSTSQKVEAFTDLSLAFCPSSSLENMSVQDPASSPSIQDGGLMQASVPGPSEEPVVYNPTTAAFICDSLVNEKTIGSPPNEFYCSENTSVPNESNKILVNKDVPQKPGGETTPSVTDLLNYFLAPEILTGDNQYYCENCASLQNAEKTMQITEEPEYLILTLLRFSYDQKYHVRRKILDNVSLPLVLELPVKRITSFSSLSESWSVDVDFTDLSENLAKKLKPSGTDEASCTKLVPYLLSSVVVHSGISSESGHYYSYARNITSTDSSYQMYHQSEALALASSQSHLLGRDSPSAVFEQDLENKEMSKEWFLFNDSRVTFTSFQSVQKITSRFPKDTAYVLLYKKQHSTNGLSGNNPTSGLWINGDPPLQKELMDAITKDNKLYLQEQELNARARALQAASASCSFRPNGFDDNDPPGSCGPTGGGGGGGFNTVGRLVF
Outline: as §1

[4] = molecular target: T3, USP39 (UniProt Q53GS9)
T3 sequence (whole entry): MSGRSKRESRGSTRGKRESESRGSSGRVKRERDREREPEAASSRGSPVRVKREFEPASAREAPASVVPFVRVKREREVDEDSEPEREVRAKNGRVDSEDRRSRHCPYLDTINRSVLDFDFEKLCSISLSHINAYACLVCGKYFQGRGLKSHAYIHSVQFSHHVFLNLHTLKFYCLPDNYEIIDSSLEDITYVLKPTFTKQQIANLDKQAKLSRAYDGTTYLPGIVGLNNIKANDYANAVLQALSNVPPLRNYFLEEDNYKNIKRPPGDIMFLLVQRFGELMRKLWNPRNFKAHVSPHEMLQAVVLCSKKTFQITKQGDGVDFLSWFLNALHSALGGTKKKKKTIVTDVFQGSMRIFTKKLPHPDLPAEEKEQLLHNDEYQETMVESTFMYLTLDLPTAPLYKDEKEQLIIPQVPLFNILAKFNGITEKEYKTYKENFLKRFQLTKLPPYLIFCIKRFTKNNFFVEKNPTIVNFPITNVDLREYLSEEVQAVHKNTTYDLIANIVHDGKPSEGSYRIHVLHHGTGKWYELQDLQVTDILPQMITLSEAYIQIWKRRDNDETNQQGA
Outline: as §1

[5] = molecular target: T4, USP4 (UniProt Q13107)
T4 sequence (whole entry): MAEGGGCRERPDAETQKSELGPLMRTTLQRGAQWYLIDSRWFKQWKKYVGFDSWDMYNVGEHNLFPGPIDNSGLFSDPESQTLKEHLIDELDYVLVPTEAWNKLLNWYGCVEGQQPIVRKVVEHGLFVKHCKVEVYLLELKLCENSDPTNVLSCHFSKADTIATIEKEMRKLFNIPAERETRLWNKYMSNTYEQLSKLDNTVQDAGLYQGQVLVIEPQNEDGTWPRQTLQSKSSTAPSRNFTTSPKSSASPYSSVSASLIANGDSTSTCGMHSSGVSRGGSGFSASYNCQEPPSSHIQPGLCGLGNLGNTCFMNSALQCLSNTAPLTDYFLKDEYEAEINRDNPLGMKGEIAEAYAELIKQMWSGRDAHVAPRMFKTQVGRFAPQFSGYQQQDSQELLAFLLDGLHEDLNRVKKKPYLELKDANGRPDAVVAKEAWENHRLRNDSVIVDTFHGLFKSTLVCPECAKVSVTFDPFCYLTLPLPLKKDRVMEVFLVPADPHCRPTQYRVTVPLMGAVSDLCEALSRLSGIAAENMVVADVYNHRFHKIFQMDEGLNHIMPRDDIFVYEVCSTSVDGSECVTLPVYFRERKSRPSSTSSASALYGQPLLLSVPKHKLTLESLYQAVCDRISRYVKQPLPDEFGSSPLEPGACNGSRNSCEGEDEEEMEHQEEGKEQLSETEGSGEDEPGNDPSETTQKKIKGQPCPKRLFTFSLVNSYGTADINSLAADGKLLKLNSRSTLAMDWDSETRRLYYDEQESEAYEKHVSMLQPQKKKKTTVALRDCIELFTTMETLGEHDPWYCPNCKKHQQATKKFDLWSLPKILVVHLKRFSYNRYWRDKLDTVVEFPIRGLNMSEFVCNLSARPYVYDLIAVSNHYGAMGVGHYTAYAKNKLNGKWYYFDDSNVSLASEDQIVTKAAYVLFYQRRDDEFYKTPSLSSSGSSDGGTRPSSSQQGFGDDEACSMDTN
Outline: as §1

Measured: log2 ratio of Biotin-Ahx-Ub-VS probe labelling

O=C(CCl)NCCc1ccc(F)cc1
inactive: [1] -0.0755 | [2] 0.207 | [3] 0.0565 | [4] 0.108 | [5] -0.11
